Mito fusion yeast: inhibitors of mitochondrial division or activators of mitochondrial fusion | S. cerevisiae fusion-defective mutant growth rescue, CellTiterGlo 48 h | Potency, µM (doses to about 46.1 µM), hits mostly activators | actives 0.23% (n = 320,000); further: nearly all actives have a fitted effect of over 45% in size
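S. cerevisiae fusion-defective temperature-sensitive mutants (e.g. fzo1-1, mgm1-5) grown 48 h at 37C in YPEG (ethanol/glycerol non-fermentable) medium with 23 nl compound per well; growth rescue read as CellTiterGlo luminescence.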
AT treatment: potential ataxia-telangiectasia treatments restoring KAP-1 phosphorylation; F2112 A-T fibroblasts, KAP-1 phosphorylation AlphaLISA; neocarzinostatin DNA damage 30 min before lysis; Potency, µM (series often up to 57.5 µM), usual class: activators; actives 0.19% (n = 320,000); further: nearly all actives have a fitted effect of over 45% in size
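ATM-like activity read as KAP-1 phosphorylation via AlphaLISA donor/acceptor antibody pairs after lysis and 6 hr at 25C. Cells were ATM-null patient fibroblasts (F2112, hTERT), dosed 60 min, then exposed to the DSB inducer NCS for 30 min.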
TDP43 rescue: rescues yeast growth from TDP-43 toxicity; TDP-43 expressing yeast growth rescue, BacTiter-Glo, 24 h; Potency, µM (series often up to 46.1 µM), actives largely listed as activators; actives 1.8% (n = 410,000); AID 652104; further: nearly all actives have a fitted effect of over 50% in size
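In this qHTS, compounds that restore growth of yeast expressing TDP-43 appear as activators. Cells (OD600=0.02, galactose medium, raffinose-pregrown) are incubated with compound 24 hr at 30 deg C and growth is quantified by BacTiter-Glo.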
aSyn rescue: alpha-synuclein toxicity inhibition in yeast | Yeast expressing alpha-synuclein, growth rescue, BacTiter-Glo, 24 h | Potency, µM (titrated, usually from 46.1 µM), hits mostly activators | actives 0.14% (n = 370,000); further: nearly all actives have a fitted effect of over 65% in size
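Screening used galactose-induced yeast with toxic alpha-synuclein levels, exposed to compound for 24 hr at 30 deg C. Cell growth, read with BacTiter-Glo luminescence, gave the measured signal.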
GRP78 ERSR act: inducers of ER stress response in human glioma cells; U87-MG GRP78 promoter luciferase reporter, 16 h; Potency, µM, actives largely listed as activators; actives 0.02% (n = 420,000); further: series mostly up to about 76 µM; nearly all actives have a fitted effect of over 35% in size
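Stably transfected U87-MG glioma cells carrying a GRP78-based luciferase sensor; 16 h compound incubation. Luminescence end-point read 10 min after Bright-Glo addition at room temperature.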
Abeta yeast res: A-beta toxicity reversal in yeast; AID 1347071; yeast expressing A-beta42, growth rescue, OD600, 48 h; response scale: 0% DMSO, 100% iron-clioquinol control; actives 0.063% (n = 410,000); Potency, µM (doses to about 46.1 µM), most hits filed as activators; further: nearly all actives have a fitted effect of over 55% in size
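Yeast A-beta toxicity model in growth medium with pinned compounds, 48 h at 30 C; growth read as absorbance at 600 nm. Normalized to FeCl3/clioquinol equimolar mix (positive) and DMSO (negative).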
Numbers stand for hits; – = inactive; ? = inconclusive; · = no result shown; ! = a repeat was not active. An excerpt weighted towards active compounds, which were near 2.1% of everything screened. The call rests on the fitted dose curve; in most records, active means well fitted curve in the direction sought with a large enough effect; inconclusive means small, poorly fitted or top-dose-only effect, or another doubt; inactive means no such curve, though single readings can be large; an effect the other way counts as inactive or inconclusive.

SMILES	Mito fusion yeast	AT treatment	TDP43 rescue	aSyn rescue	GRP78 ERSR act	Abeta yeast res
CCOc1ccc(C(=O)CC(NCc2cccs2)C(=O)O)cc1 (stereo unspecified)	–	–	–	11.2µM	–	–
CCn1nc(C)cc1C(=O)NCC1CCC2(CCN(Cc3ccccc3F)CC2)O1 (stereo unspecified)	·	·	·	·	–	·
COC(=O)c1cn([C@@H]2C[C@@H](C(=O)Nc3cccc(SC)c3)N(C3CCCC3)C2)nn1	·	·	·	·	–	·
Cc1cc(Nc2ccc(C)c(Cl)c2)n2nc(Cc3ccccc3)nc2n1	·	·	22.4µM	·	–	–
COc1ccc(NC(=O)C2CC(c3ccccc3Cl)=NO2)cc1 (stereo unspecified)	–	–	11µM	–	–	–
CC(C)(C)n1ncc2c(=O)n(Cc3ccc(-c4ccccc4C#N)cc3)cnc21	·	·	·	·	–	·
COc1ccc(-n2c(CCNC(=O)c3ccc(-c4cccc(F)c4)cc3)nnc2SC)cc1	·	·	·	·	–	·
COCc1nc2sc3c(c2c(=O)[nH]1)CCCC3	22µM	–	–	–	–	–
O=C(NNc1cccc(Cl)c1)c1cccnc1Cl	22µM	–	–	–	–	–
CCCn1nc(NS(C)(=O)=O)c2cc3cccc(C)c3nc21	–	–	35.5µM	–	–	–
O=S1OC(c2ccccc2)c2cc(Cl)ccc21 (stereo unspecified)	–	–	13µM	–	–	–
CCOC(=O)C1CCN(CC(C)(C)NS(=O)(=O)c2ccc(Cl)cc2)CC1	–	–	–	–	–	–
CC(=O)N1N=C(c2cccc([N+](=O)[O-])c2)OC1c1cccc(Br)c1 (stereo unspecified)	–	–	–	–	–	–
CC1(C)O[C@@H]2C[C@H]3[C@@H]4CCC5=CC(=O)C=C[C@]5(C)[C@@]4(F)[C@@H](O)C[C@]3(C)[C@]2(C(=O)CO)O1	13µM	–	?	–	–	–
COc1ccc(-c2csc(Nc3cccc(C)n3)n2)cc1	–	–	17.8µM	–	–	–
CCc1ccc(NC(=O)CSc2nnc(-c3ccccc3)n2CC)cc1	·	·	·	–	–	·
CCc1sc(C(=O)Nc2nc(-c3ccccn3)cs2)cc1C	·	–	?	4.47µM	–	–
COc1ccc(OC(=O)OCc2ccccc2)cc1	·	·	–	–	–	–
COc1ccc(-n2nnnc2-c2cccc(OC)c2)cc1	–	–	12.6µM	–	–	–
COc1ccc(C(=O)/C=C/C(=O)N(CC(=O)NC2CCCCC2)Cc2cccs2)c(O)c1	–	–	20µM	–	–	–
CC(=O)c1ccc(-c2[nH]c3ccccc3c2CCN2C(=O)c3ccccc3C2=O)cc1	·	·	–	–	–	–
COc1ccc(Nc2cc(C)nc3ncnn23)cc1	·	·	–	–	–	–
Cc1cccc2cc(CN(CC3CCCO3)C(=O)c3cccc(F)c3)c(N(C)C)nc12 (stereo unspecified)	·	·	·	·	–	·
O=[N+]([O-])c1ccc(N2CCN(C(=S)Nc3ccccc3)CC2)cc1	–	–	–	–	–	–
CC(=O)N1N=C(c2cccs2)CC1c1cccc([N+](=O)[O-])c1 (stereo unspecified)	–	–	?	–	–	–
SMILES	Mito fusion yeast	AT treatment	TDP43 rescue	aSyn rescue	GRP78 ERSR act	Abeta yeast res
C=CCOc1ccc2nc(NC(=O)OC)[nH]c2c1	–	–	–	–	–	–
CC(=O)Nc1ccc(NC(=O)CSc2ccc3nnc(-c4cccnc4)n3n2)cc1	–	–	–	–	–	–
COc1cc(OC)c(OC)cc1CN1CCC(n2cc(C(=O)N3CCCCC3)nn2)CC1	·	·	·	·	–	·
Cn1ccc2c(OCC(=O)NCc3ccccc3Cl)cccc2c1=O	·	·	?	·	–	–
CCOC(=O)c1nc(N2CCN(C(=O)OCC)CC2)c2c3c(sc2n1)CCCC3	–	–	–	16µM	–	–
COc1ccc(C(=O)Nc2cccc(OC(=O)c3ccco3)c2)cc1	–	–	17.8µM	–	–	–
CN(C)c1ccc(-c2nnc3n(Cc4ccccc4)c(=O)c4ccccc4n23)cc1	·	·	–	·	–	–
COc1cccc(-n2c(SC)nnc2C2CCN(CCC(C)c3ccc(C)o3)CC2)c1 (stereo unspecified)	·	·	·	·	–	·
CC=Cc1cc(OC)c2c(c1)C(C)C(c1ccc(O)c(OC)c1)O2 (stereo unspecified)	·	·	35µM	?	–	–
O=C(Nc1ccc(C(F)(F)F)cc1)C1CCN(c2cnccn2)CC1	–	–	16µM!	–	–	–
Clc1cccc(CNc2ccn3nc(-c4cccc(Cl)c4)cc3n2)c1	·	·	11.2µM	–	–	?
Cc1cc(NS(=O)(=O)c2ccc(CC(C)C)cc2)no1	–	–	18µM	–	–	–
Clc1ccc(-n2nnnc2Sc2ncnc3sccc23)cc1	·	·	10µM	–	–	–
Cn1cc(C(=O)c2cccc(Cl)c2Cl)cc1C(=O)O	–	–	–	–	–	–
Cc1ccc(CC(=O)Nc2nc3c(s2)CCCC3)cc1	–	–	16µM	–	–	?
CCCCN(CCC(=O)O)c1ccc(/C=C/c2ccnc3ccccc23)cc1	·	·	·	·	–	·
c1ccc2c(N3CCCCCC3)nc(CN3CCCCC3c3nccs3)nc2c1 (stereo unspecified)	·	·	·	·	–	·
CCCCN(CCCC)S(=O)(=O)c1ccc(C(=O)Nc2nnc(COC)o2)cc1	–	–	13µM	?	–	–
COc1cc2c(NC3CCN(C(C)C)CC3)nc(N3CCCN(C)CC3)nc2cc1OCCCN(C)C	·	·	·	–	–	·
O=C(Cc1ccc(F)cc1)NCCc1csc(-c2cccc(F)c2)n1	·	·	11.2µM	·	–	–
COc1ccc(OC)c(-c2cc(Cl)c3c(c2)CC(CNC(=O)C(C)N2CCOCC2)O3)c1 (stereo unspecified)	·	·	·	·	–	·
CCn1nccc1C(=O)Nc1cc(Cl)cc(Cl)c1	–	–	20µM	–	–	–
Cc1cccc(-c2nc(CS(=O)CC(=O)NC3CCCC3)c(C)o2)c1 (stereo unspecified)	–	–	?	5.6µM	–	–
Cc1csc(SCC(=O)NCC2Cc3cc(-c4cncnc4)ccc3O2)n1 (stereo unspecified)	·	·	·	·	–	·
Cc1ccc(CCNC(=O)CSCc2nc(-c3ccc(C)cc3)oc2C)cc1	·	·	25µM	·	–	–
O=C1c2ccccc2C(=O)N1CCc1ccccc1	·	·	11µM	–	–	–

Compound activity deposited in PubChem BioAssay by National Center for Advancing Translational Sciences (NCATS).
